Results from PubChem BioAssay (NCI).
Compounds without any hit were thinned out: in the full panel of roughly 79,000, 15% have a hit. Active and inactive are the calls of the source. Rule as the data show it: active = growth inhibition above about 70%; inactive = the rest.

Assay: NCI Yeast Anticancer Drug Screen. Data for the rad50 strain (AID 155);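 also: 0% = growth of vehicle-only cultures of the same strain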
Conditions: S. cerevisiae rad50 strain growth inhibition; at 50.0 µM; hits give high values
How it was run: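 Vehicle-treated cultures provide the reference for the growth inhibition reported for compound-exposed, repair-deficient yeast.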

Structure (SMILES)	growth inhibition
CN(c1ccccc1Cl)S(C)(=O)=O	-4.2% (inactive)
C=CC(COC(=O)C(C)(C)OC(C)=O)c1ccc(OC(=O)C(C)C)c(OC)c1 (configuration not stated)	-12.3% (inactive)
O=C1CC(c2ccccc2)NCCCCN2CC(CN1)C(C(O)c1ccccc1)C2=O (configuration not stated)	-20.4% (inactive)
Cc1nc(-[n+]2nc(-c3ccccc3)nn2-c2ccccc2)sc1C	3.3% (inactive)
COC(=O)c1cc(C#N)[nH]c1-c1ccsc1	-27.4% (inactive)
O=Cc1ccc2c(c1Cl)C(=O)c1ccccc1C2=O	51% (inactive)
N/N=C(\C(=O)Nc1ccc([N+](=O)[O-])cc1)C(C1=Nc2cc([N+](=O)[O-])ccc2NC1)[N+](=O)[O-] (configuration not stated)	34.7% (inactive)
NC(CCC(=O)OCc1ccccc1)C(=O)OCc1ccccc1 (configuration not stated)	-0.95% (inactive)
CC(=O)NS(=O)(=O)c1ccc2sc(C)nc2c1	-32% (inactive)
Cc1cc(S(=O)(=O)O)c(NC(=O)c2oc3cc(O)ccc3c(=O)c2C)cc1Cl	-9.4% (inactive)
COc1cccc(/C=C/C(=O)c2ccc(Cl)cc2)c1OC	27% (inactive)
COc1cc([C@H]2OC[C@@H]3C(c4cc(OC)c5c(c4)OCO5)OC[C@H]23)cc(OC)c1OC (some centres not stated)	-8.65% (inactive)
COc1cc2c3cc1Oc1c(OC)c(OC)cc4c1C(Cc1ccc(O)c(c1)-c1cc(ccc1OC)CC3N(C)CC2)N(C)CC4 (configuration not stated)	-1.25% (inactive)
COc1ccc(OC)c(N(CN2C(=O)CCC2C(=O)O)C(C)=O)c1 (configuration not stated)	10.2% (inactive)
O=C(O)c1cn(C2CC2)c2cc(N3CCNCC3)c(F)cc2c1=O	8.9% (inactive)
CC1=NN(c2ccccc2)C(=O)C1C(=O)c1ccccc1 (configuration not stated)	22.2% (inactive)
COc1ccc(NCc2ccc(C)cc2)cc1	-2.55% (inactive)
ClCCCC1(CCCCl)OCCO1	-21.3% (inactive)
O=c1oc(-c2cccc([N+](=O)[O-])c2)nc2ccccc12	4.4% (inactive)

Structure (SMILES)	growth inhibition
COc1cc(C2N(c3ccccc3)CCN2c2ccccc2)cc(OC)c1OC	59% (inactive)
CCOc1ccc(NC(=O)C2CCC(C)(C(=O)O)C2(C)C)cc1 (configuration not stated)	-3.45% (inactive)
CC12CCC(CC1)C(C)(C)O2	-1.95% (inactive)
O=C1c2ccccc2C(=O)c2c1cccc2N1C(=O)C=CC1=O	51.2% (inactive)
O=C(/C=C(\[O-])c1ccccc1)CCCCCCC(=O)/C=C(\[O-])c1ccccc1.O=C(/C=C(\[O-])c1ccccc1)CCCCCCC(=O)/C=C(\[O-])c1ccccc1.O=C(/C=C(\[O-])c1ccccc1)CCCCCCC(=O)/C=C(\[O-])c1ccccc1.[La+3].[La+3]	-2.3% (inactive)
O=C1c2ccccc2C(=O)N1/N=C/c1cc(Cl)cc(Cl)c1O	0.95% (inactive)
C=C1C(=O)OC2CC(C)C3(O)CCC(=O)C3(C)CC12 (configuration not stated)	-14.8% (inactive)
O=C(NC(CO)C(O)c1ccc([N+](=O)[O-])cc1)C(Cl)Cl (configuration not stated)	-32.2% (inactive)
COc1c2c(c3c(c1OC)c(=O)c1ccccc1n3C)OCO2	6.25% (inactive)
CC1OC23CCCCC2C(C#N)(C#N)C1(C#N)C(=N)O3 (configuration not stated)	3.65% (inactive)
CCCCCCCCCC(O)CCCCC (configuration not stated)	-1.85% (inactive)
Cc1ccc(/C=C2/N=C(N/N=C\c3ccccc3)NC2=O)cc1	-6.15% (inactive)
c1coc(-c2nc(N=C3N=c4ccccc4=N3)[nH]c2-c2ccco2)c1	16.6% (inactive)
CCOc1ccc(Br)cc1/C=N/NS(=O)(=O)c1ccc(C)cc1	46.7% (inactive)
CCn1c2[n+](c3ccccc31)CCC2	-28.6% (inactive)
CC(C)N(C)c1ccc(N=Nc2cc(Cl)ccc2Cl)cc1	-27.6% (inactive)
CC(=O)CCN(Cc1ccccc1)Cc1ccccc1	1.7% (inactive)
CCCCN1CCNCC1	10.1% (inactive)
